Drawing on PubChem BioAssay (NCATS), this text covers outcome for eleven compounds.

Calls of active or inactive are those of the source. Calls follow the shape of the dose curve; as a rule, active = well fitted curve in the direction sought with a large enough effect; inconclusive = small, poorly fitted or top-dose-only effect, or effect the other way, or another doubt; inactive = no such curve, though single readings can be large or run the other way.

The test is described as follows: Inducers of the Endoplasmic Reticulum Stress Response (ERSR) in human glioma: Validation (AID 504836). Particulars: human glioma cells, ER stress response reporter; series mostly up to 38.3 µM. In a few lines: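 Stably transfected U87-MG glioma cells carrying a GRP78-based luciferase sensor; 16 h compound incubation. Luminescence end-point read 10 min after Bright-Glo addition at room temperature.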
Regarding `CCN(CC)CC#CCOC(=O)C(O)(c1ccccc1)C1CCCCC1` (stereo unspecified), the compound was classed as inactive.

Take `C[N+](C)(C)CCCCCC[N+](C)(C)C`: the call was inactive.

As to `CCOC(=O)C1=C(C)NC(C)=C(C(=O)OC)C1c1cccc([N+](=O)[O-])c1` (stereo unspecified), the outcome was inactive.

`CCN(CC)CCOC(=O)c1ccc(N)cc1`: the compound was classed as inactive.

In the case of `CC(C)NNC(=O)c1ccncc1`, the result was inactive.

As to `CC(=O)c1ccc(S(=O)(=O)NC(=O)NC2CCCCC2)cc1`, the call was inactive.

Consider `c1ccc2c(c1)CCCC2C1=NCCN1` (stereo unspecified), for which the compound was classed as inactive.

Take `CC(C)NCC(O)c1ccc(NS(C)(=O)=O)cc1` (stereo unspecified): the outcome was inactive.

`CCN(CC)C(C)CN1c2ccccc2Sc2ccccc21` (stereo unspecified): the compound was called inactive.

In the case of `CC1COc2c(N3CCN(C)CC3)c(F)cc3c(=O)c(C(=O)O)cn1c23` (stereo unspecified), the compound was called inactive.

As for `CNCCCC12CCC(c3ccccc31)c1ccccc12`, the call was inactive.
